# Bioassay records as filed in PubChem BioAssay.
# Only some compounds are listed: those with a hit (about 1.1% of all), similar ones and a draw of the others.
# SRC2 inh = inhibition of GAL4-SRC2 driven luciferase reporter, primary screen, SRC2 inhibitor project, cell-based, luminescence; HEK293 GAL4-SRC2 luciferase reporter; 370,000 tested, 0.17% active; inhibition, % at 9 µM;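 active = inhibition above the mean inhibition of all tested compounds plus 3 SD, set per campaign, cut at about 52% in these data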;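 also: 0% = DMSO treated cells and 100% = cells given Gossypol at 36 µM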
# Target sequence (Q15596 whole entry, looked up, the tested form may be a part): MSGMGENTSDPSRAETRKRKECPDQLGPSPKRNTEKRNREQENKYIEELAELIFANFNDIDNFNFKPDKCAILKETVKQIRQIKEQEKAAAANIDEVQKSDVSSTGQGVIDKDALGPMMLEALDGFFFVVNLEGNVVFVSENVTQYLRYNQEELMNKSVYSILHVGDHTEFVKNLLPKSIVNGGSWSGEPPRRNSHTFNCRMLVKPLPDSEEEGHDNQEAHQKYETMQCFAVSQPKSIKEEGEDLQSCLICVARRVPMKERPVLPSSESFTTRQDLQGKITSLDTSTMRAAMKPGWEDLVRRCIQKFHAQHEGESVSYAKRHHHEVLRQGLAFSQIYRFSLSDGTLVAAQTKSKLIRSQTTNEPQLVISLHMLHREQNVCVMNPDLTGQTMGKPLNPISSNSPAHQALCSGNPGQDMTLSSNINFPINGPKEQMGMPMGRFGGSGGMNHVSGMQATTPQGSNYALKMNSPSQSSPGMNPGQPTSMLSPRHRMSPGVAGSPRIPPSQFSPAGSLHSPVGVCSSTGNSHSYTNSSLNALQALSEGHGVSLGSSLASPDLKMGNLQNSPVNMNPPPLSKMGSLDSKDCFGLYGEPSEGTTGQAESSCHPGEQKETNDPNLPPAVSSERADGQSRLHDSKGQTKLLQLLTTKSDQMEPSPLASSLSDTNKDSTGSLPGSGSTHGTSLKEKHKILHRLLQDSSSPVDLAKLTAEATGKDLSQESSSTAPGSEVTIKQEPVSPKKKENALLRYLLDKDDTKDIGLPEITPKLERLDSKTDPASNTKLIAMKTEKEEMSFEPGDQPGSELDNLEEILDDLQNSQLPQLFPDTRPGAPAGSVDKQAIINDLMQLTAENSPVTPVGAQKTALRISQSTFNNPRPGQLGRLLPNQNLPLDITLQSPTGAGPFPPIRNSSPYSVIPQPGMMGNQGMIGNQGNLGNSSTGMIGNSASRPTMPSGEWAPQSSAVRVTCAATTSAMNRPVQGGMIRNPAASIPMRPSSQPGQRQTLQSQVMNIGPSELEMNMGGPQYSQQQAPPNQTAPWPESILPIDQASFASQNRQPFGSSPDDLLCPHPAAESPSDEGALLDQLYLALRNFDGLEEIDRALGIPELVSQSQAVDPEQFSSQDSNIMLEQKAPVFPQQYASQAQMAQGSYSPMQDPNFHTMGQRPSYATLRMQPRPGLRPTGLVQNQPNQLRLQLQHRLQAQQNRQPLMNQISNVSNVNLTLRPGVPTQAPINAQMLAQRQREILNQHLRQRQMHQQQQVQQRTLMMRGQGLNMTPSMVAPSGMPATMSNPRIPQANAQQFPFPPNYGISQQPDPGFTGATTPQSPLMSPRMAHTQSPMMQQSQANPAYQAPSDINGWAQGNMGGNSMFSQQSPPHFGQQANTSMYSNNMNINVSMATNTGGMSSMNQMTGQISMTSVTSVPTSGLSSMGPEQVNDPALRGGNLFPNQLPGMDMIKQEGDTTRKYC
# Gli-Sufu antag = Gli-Sufu pathway antagonists, primary screen, luciferase luminescence, Sufu-KO-LIGHT cells, uHTS; Sufu-KO-LIGHT fibroblasts, Gli luciferase reporter luminescence; inhibition, % at 5 µM; 340,000 tested, 0.74% active; AID 588413, 2011;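 active = inhibition above about 55%, limit read from the data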;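 also: 0% = DMSO-treated cells and 100% = wells with medium but no cells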
# LRH-1 inv ag = LRH-1 (NR5A2) inverse agonists, primary screen, cell-based, luminescence, HEK293T, StAR-luciferase reporter. Nuclear receptor subfamily 5 group A member 2 (Homo sapiens), O00482. LRH-1 transfected, 24 h. inhibition, % at 3.6 µM. 360,000 tested, 0.13% active. AID 602396, 2012;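 active = inhibition above the mean inhibition of all tested compounds plus 3 SD, cut at about 73% in these data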;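 also: 0% = DMSO wells and 100% = reporter-only cells lacking LRH-1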
# Shn3 inh set2 = reduction of Shn3 3'UTR firefly luciferase signal, primary screen, Schnurri-3 inhibitor project, cell-based, Clone20 osteoblasts, set 2; Clone20 osteoblast Shn3 3'UTR firefly luciferase, 24 h; inhibition, % at 12.5 µM; 360,000 tested, 0.52% active; AID 588674, 2011;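 active = mean inhibition of at least 75% with every replicate also reaching 75%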;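 also: 0% = median of neutral control wells and 100% = pilot-screen positive control compound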
# SRC3 inh = SRC3 coactivator transcriptional activity inhibitors, primary screen, cell-based, luminescence. AID 588352, 2011. Nuclear receptor coactivator 3 (Homo sapiens), Q9Y6Q9. HEK293 GAL4-SRC3 luciferase reporter. inhibition, % at 3.6 µM. 360,000 tested, 0.17% active;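 active = inhibition above a per-campaign cutoff, the mean of all compounds plus 3 SD, cut at about 60% in these data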;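 also: 0% = DMSO-treated cells and 100% = gossypol-treated cells at 36 µM; higher means less SRC3-driven luciferase light from the GAL4 reporter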
# NCOA1 inh = SRC1 coactivator transcriptional activity inhibitors, primary screen, cell-based, luminescence. AID 588354, 2011. inhibition, % at 3.6 µM. HEK293 GAL4-SRC1 luciferase reporter. 360,000 tested, 0.12% active;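 active = inhibition above the campaign mean plus 3 SD, with each screening campaign given its own cutoff, cut at about 60% in these data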;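 also: 0% = DMSO treated cells and 100% = gossypol at 36 µM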
# Gli antag conf = Gli-SUFU pathway antagonists, confirmation, single concentration, luciferase luminescence, Sufu-KO-LIGHT cells; shares compounds with Gli-Sufu antag; inhibition, % at 5 µM; 2,500 tested, 40% active; Gli luciferase reporter;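 active = mean inhibition at 5 µM reaching about 45%, limit read from the data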;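 also: plate controls were DMSO-treated cells for no effect and wells lacking cells for full effect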
# Gli cytotox = cytotoxicity in Sufu-KO-LIGHT cells, confirmation, cytotoxicity control for Gli-SUFU antagonist project, cell-based, ATP luminescence, single concentration; shares compounds with Gli-Sufu antag; cytotoxicity, % at 5 µM; 2,500 tested, 32% active; AID 651994, 2013;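 active = mean cytotoxicity at 5 µM above about 25%, limit read from the data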;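 also: cells exposed to compound overnight for roughly 16 to 18 hours; plate controls were DMSO wells with cells for no effect and medium without cells for full effect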
# Wnt3a counter = Wnt3a reporter signal inhibition, confirmation, counter-screen for Gli-SUFU antagonist project, Wnt-LIGHT cells, luminescence, single concentration; shares compounds with Gli-Sufu antag; Wnt3a-driven luciferase reporter; inhibition, % at 6.25 µM; 2,500 tested, 20% active; AID 651995, 2013;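 active = mean inhibition above about 25%, limit read from the data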
# * = called active by the depositor; . = no result given.
SMILES,SRC2 inh,Gli-Sufu antag,LRH-1 inv ag,Shn3 inh set2,SRC3 inh,NCOA1 inh,Gli antag conf,Gli cytotox,Wnt3a counter
Cc1ccc(OCCC(=O)N2CCN(c3ccc(O)cc3)CC2)cc1,-27.0,54.2,-11.1,1.7,-11.3,-4.3,35.4,14.7,0.0
COCCN(Cc1cc2c(C)cc(C)cc2nc1Cl)C(=O)c1ccccc1F,-13.4,57.9*,13.4,84.4,7.5,-0.3,25.8,15.3,-26.5
Cc1cc(Nc2cccc(F)c2)nc(NCc2ccccc2)n1,16.6,58.9*,26.9,78.3,-7.6,9.5,39.8,19.1,6.3
Cc1ccc(S(=O)(=O)N2CCN(C(=O)c3ccc(S(=O)(=O)N4CCCC4)cc3)CC2)cc1,17.1,57.2*,1.6,5.8,2.2,26.7,42.7,22.5,-13.4
COC(=O)[C@H]1C[C@@]2(n3ccc4ccccc43)c3ccccc3N(S(=O)(=O)c3ccccc3)[C@H]2N1C(=O)CNC1CCCCC1,18.6,.,.,.,.,.,.,.,.
COC(=O)CN1CCN(C(=O)c2nocc2C)CC1,-8.7,.,.,.,.,.,.,.,.
Cc1ccc(S(=O)(=O)Nc2nc(-c3ccccc3)cs2)cc1,-22.5,-9.2,4.1,-11.4,-11.4,-10.4,.,.,.
COC(=O)c1cc(-c2cc(F)cc(OC)c2)c(=O)n2c1CCC2,6.6,.,.,.,.,.,.,.,.
CC(=O)c1cc(-c2ccc(-c3ccccc3)c(F)c2)c(=O)n2c1CCC2,-1.8,.,.,.,.,.,.,.,.
COc1ccc(-n2c(SCC(=O)NNC(=S)Nc3ccccc3)nc3ccccc3c2=O)cc1,18.4,.,.,.,.,.,.,.,.
O=C(NCCCN1CCOCC1)c1ccccc1,-7.8,61.3*,-4.3,2.7,6.0,6.5,28.5,13.0,2.9
O=C(c1ccccc1C(F)(F)F)N1CCC(Oc2cccnc2)CC1,8.5,.,.,.,.,.,.,.,.
CCOC(=O)c1c(NC(=O)C(=O)N/N=C/c2ccccc2O)sc2c1CCCCC2,-10.4,69.9*,11.2,93.8*,15.9,-16.4,75.3*,17.1,20.4
Cc1cccc(NS(=O)(=O)c2ccc(NS(=O)(=O)c3cccs3)cc2)c1,0.6,.,6.6,2.6,-31.1,-2.3,.,.,.
CCCCC(=O)NC(c1ccco1)c1cc(Cl)c2cccnc2c1O (stereo unspecified),-22.2,5.7,22.0,78.0,32.8,18.1,.,.,.
COc1ccc(OC)c(CN2C(=O)CCCCC2(C)c2nnnn2C2CCCC2)c1 (stereo unspecified),2.7,.,.,.,.,.,.,.,.
COc1ccc(OC)c(CN2CCCC(CO)C2)c1 (stereo unspecified),4.3,59.5*,-18.4,4.5,-15.7,-3.6,16.8,-3.7,11.4
NC(=O)CC(NC(=O)c1ccccc1)c1ccc(N2CCCCCC2)c([N+](=O)[O-])c1 (stereo unspecified),4.1,55.7*,4.8,74.6,9.7,1.1,35.7,20.9,-44.2
Cc1sc2ncnc(N3CCN(S(=O)(=O)c4ccccc4)CC3)c2c1C,.,59.6*,-6.0,94.0*,-11.5,-6.7,53.6*,25.8*,30.4*
C[C@@H]1[C@H](O)[C@@H](C)/C=C/C=C/C=C/C=C/C=C/C=C/C=C/[C@H](OC2O[C@H](C)[C@@H](O)[C@H](N)[C@@H]2O)C[C@@H]2O[C@](O)(C[C@@H](O)C[C@@H](O)[C@H](O)CC[C@@H](O)C[C@@H](O)CC(=O)O[C@H]1C)C[C@H](O)[C@H]2C(=O)O (stereo partly specified),4.3,.,.,.,.,.,.,.,.
Clc1ccc(-c2cn3nc4c(nc3n2)CCCC4)cc1,-39.1,-27.5,-100.6,13.8,-76.4,-90.3,.,.,.
CNC(=O)C(=O)Nc1cc2c3c(c1)CCN3C(=O)CC2,-11.5,95.5*,4.6,11.5,0.5,12.9,18.7,5.3,2.6
CCOC(=O)c1sc(=S)n(-c2ccc(OC)cc2)c1C,-30.7,-11.2,8.9,-26.6,5.5,-38.7,.,.,.
CN(C)C1=NC[C@H](Cc2ccccc2)N1CCCC1CCCC1,19.0,56.5*,10.7,86.1*,19.9,21.3,43.8,31.4*,13.1
CCOc1ccc(N(C)C(=O)CCc2nnc3ccc(N4CCCCC4)nn23)cc1,-4.8,59.4*,-1.9,8.6,4.8,-4.5,25.2,9.4,-13.8
SMILES,SRC2 inh,Gli-Sufu antag,LRH-1 inv ag,Shn3 inh set2,SRC3 inh,NCOA1 inh,Gli antag conf,Gli cytotox,Wnt3a counter
Cc1ccc2c(c1)S/C(=C\c1cccc[n+]1C)N2CCO,3.3,15.5,17.6,-16.5,9.2,6.0,.,.,.
Cc1ccc(C(=O)C(C)OC(=O)c2ccc(Cl)nc2)cc1 (stereo unspecified),12.5,-8.5,6.5,-11.9,21.5,18.2,.,.,.
CC(C)N(CCCNC(=O)c1nn(C)c2c1CS(=O)(=O)c1ccccc1-2)Cc1ccccc1,-17.3,61.3*,2.4,-9.1,-8.5,-0.9,24.5,17.9,-9.1
CC1CCCN(S(=O)(=O)c2ccc(NC(=O)CNC3CCCC3)cc2)C1 (stereo unspecified),0.1,12.1,-1.3,20.9,9.6,2.7,.,.,.
CC(C)N1CCCCC(NC(=O)c2c(F)cccc2F)C1=O (stereo unspecified),-8.6,.,.,.,.,.,.,.,.
CC(=O)Nc1ccc(CNc2ncnc3ccc(-c4c(C)noc4C)cc23)cc1,-86.3,72.7*,21.8,-0.2,-5.2,-57.0,77.7*,30.9*,-21.9
Cc1[nH]c2ccccc2c1[C@H]1[C@@H](CC#N)C1(C)C,-4.1,50.9,-2.6,9.3,15.0,3.5,22.2,5.4,-6.3
Cc1cc(C)c(S(=O)(=O)N2CCN(C(=O)C3CCCO3)CC2)c(C)c1 (stereo unspecified),25.9,57.8*,4.5,11.4,9.4,1.4,12.2,7.1,-12.7
CCOC(=O)c1c(C)[nH]c(C)c1S(=O)(=O)NCCN1CCN(c2ccccc2F)CC1,0.0,67.0*,14.5,0.6,8.2,-14.8,20.9,12.2,-16.7
O=S1(=O)c2ccc(Br)cc2OC[C@@H](Cc2ccccc2)N1Cc1cn(CC2CCCCC2)nn1,-51.5,.,.,.,.,.,.,.,.
CC1CCCCN1c1ncnc2ccccc12 (stereo unspecified),29.6,21.5,10.5,53.1,14.8,26.9,.,.,.
Cc1ccc(/C=N\NC(=O)CN2CCN(S(=O)(=O)c3ccc(Br)cc3)CC2)s1,-5.7,.,.,.,.,.,.,.,.
CCOC(=O)c1c(NC(=O)c2ccccc2N(C)S(=O)(=O)c2ccccc2)sc2c1CCCC2,-0.7,52.0,-3.0,79.3,12.5,15.1,13.8,14.8,-35.1
